# Several values for one entry are separate records, joined by “and”; a condition that tells them apart may be missing. Equal values may be shown once. Records with an inconclusive call do not appear. Some structures have more than one record in an assay (separate samples or runs), and their calls can disagree. Activity calls are given as the source filed them. The call rests on the fitted dose curve; in most records, active means well fitted inhibition curve with a large enough effect; inconclusive means small, poorly fitted or top-dose-only effect; inactive means flat fitted curve, though single readings scatter.
# Test system: CRL-7250
# Experiment: Cytotoxic Profiling of Annotated Libraries Using Quantitative High-Throughput Screening (AID 1296008); further: nearly all actives have a fitted effect of over 60% in size
# Conditions: Five cell lines viability, CellTiter-Glo ATP luminescence, 48-72 h; max response: hits give low values
# In short: (§1)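 Compounds were pin-transferred onto cells and incubated 48 or 72 hr at 37 degree Celsius, 95% humidity. CellTiter-Glo was added, plates sat 10 min at room temperature, then ATP-coupled luminescence was imaged as the viability read-out.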
# On the % scale 0 is the no-effect control and ±100 the full control effect; potency means the concentration at half of the fitted maximal effect.
Structure (SMILES),max response,outcome,Potency
O=C1N(c2ccccc2)c2ccccc2C1(Cc1ccncc1)Cc1ccncc1,-6.52% (inactive) and 2.8% (inactive),–,–
Cc1cc(C(C)(C)C)c(O)c(C)c1CC1=NCCN1,4.59% (inactive) and 1.76% (inactive),inactive,–
CC1COc2c(N3CCN(C)CC3)c(F)cc3c(=O)c(C(=O)O)cn1c23 (stereo not drawn),1.02% (inactive),inactive,–
CCc1cccc2c3c([nH]c12)C(CC)(CC(=O)O)OCC3 (stereo not drawn),-0.931% (inactive),–,–
Nc1nc2c(ncn2COC(CO)CO)c(=O)[nH]1,1.91% (inactive),–,–
CN(C)C(=N)N=C(N)N,–,inactive,–
C[C@H]1c2cccc(O)c2C(O)=C2C(=O)[C@]3(O)C(O)=C(C(N)=O)C(=O)[C@@H](N(C)C)[C@@H]3[C@@H](O)[C@@H]21,-2.19% (inactive),inactive,–
NC(=O)NO,–,–,13.2 µM (active)
NC12CC3CC(CC(C3)C1)C2,–,inactive,–
CC(C)(C)C(=O)Oc1ccc(S(=O)(=O)Nc2ccccc2C(=O)NCC(=O)O)cc1,4.89% (inactive),inactive,–
Cc1ccc(-c2cc(C(F)(F)F)nn2-c2ccc(S(N)(=O)=O)cc2)cc1,-3.61% (inactive),inactive,–
NCCS(=O)(=O)O,-1.77% (inactive) and -3.17% (inactive),–,–
CCCNCC(O)COc1ccccc1C(=O)CCc1ccccc1 (stereo not drawn),-5.96% (inactive),inactive,–
O=C(c1ccc(F)cc1)C1CCN(CCn2c(=O)[nH]c3ccccc3c2=O)CC1,-21.4% (inactive) and 4.56% (inactive),inactive,–
Cn1cnc2c1c(=O)[nH]c(=O)n2C,–,inactive,–
C[C@](N)(Cc1ccc(O)c(O)c1)C(=O)O,-8.13% (inactive) and -6.61% (inactive),–,–
NCCc1cnc[nH]1,–,inactive,–
Cn1ccc2cc3c(cc21)CCN3C(=O)Nc1cccnc1,-6.32% (inactive),inactive,–
CN1CCN(CCCN2c3ccccc3Sc3ccc(Cl)cc32)CC1,-6.94% (inactive),inactive,–

# Test system: HEK293
# Experiment: as above
# Conditions: Five cell lines viability, CellTiter-Glo ATP luminescence, 48-72 h; max response: hits give low values
# In short: as §1
Structure (SMILES),max response,outcome,Potency
COc1ccc2[nH]cc(CCNC(C)=O)c2c1,0.212% (inactive),inactive,–
Clc1ccc2nsnc2c1NC1=NCCN1,-8.03% (inactive),inactive,–
NC(=O)OCC(COC(N)=O)c1ccccc1,-9.25% (inactive),inactive,–
COc1ccc2c(c1)c(CC(=O)O)c(C)n2C(=O)c1ccc(Cl)cc1,-16.4% (inactive),inactive,–
Cc1cnc(C(=O)NCCc2ccc(S(=O)(=O)NC(=O)NC3CCCCC3)cc2)cn1,-14.8% (inactive),–,–
CC(C)(Oc1ccc(C2CC2(Cl)Cl)cc1)C(=O)O (stereo not drawn),-10.2% (inactive),–,–
CN(C)c1nc(N(C)C)nc(N(C)C)n1,-4.81% (inactive) and -7.03% (inactive),–,–
CC(=O)OCC(CCn1cnc2cnc(N)nc21)COC(C)=O,–,inactive,–
N[C@@H](Cc1c[nH]c2ccc(O)cc12)C(=O)O,2.68% (inactive),inactive,–
O=c1c(O)c(-c2ccc(O)c(O)c2)oc2cc(O)cc(O)c12,-3.52% (inactive) and -1.32% (inactive),–,–
CC[N+](CC)(CC)CCOc1cccc(OCC[N+](CC)(CC)CC)c1OCC[N+](CC)(CC)CC,-0.136% (inactive),inactive,–
COc1ccc(C2CNC(=O)C2)cc1OC1CCCC1 (stereo not drawn),0.111% (inactive),inactive,–
NCCCCCC(=O)O,-1.96% (inactive) and 0.967% (inactive),–,–
CC1(C)O[C@H]2CC(=O)OC[C@]23[C@H]2CC[C@@]4(C)[C@H](c5ccoc5)OC(=O)[C@H]5O[C@]54[C@]2(C)C(=O)C[C@@H]13,-8.07% (inactive),inactive,–
O=C1N(c2ccccc2)c2ccccc2C1(Cc1ccncc1)Cc1ccncc1,2.06% (inactive),inactive,–
Cc1cc(C(C)(C)C)c(O)c(C)c1CC1=NCCN1,-3.25% (inactive),–,9.35 µM (active)
CC1COc2c(N3CCN(C)CC3)c(F)cc3c(=O)c(C(=O)O)cn1c23 (stereo not drawn),-5.36% (inactive),inactive,–
CCc1cccc2c3c([nH]c12)C(CC)(CC(=O)O)OCC3 (stereo not drawn),1.01% (inactive),inactive,–
Nc1nc2c(ncn2COC(CO)CO)c(=O)[nH]1,-8.08% (inactive),–,0.132 µM (active)
CN(C)C(=N)N=C(N)N,2.32% (inactive),inactive,–
C[C@H]1c2cccc(O)c2C(O)=C2C(=O)[C@]3(O)C(O)=C(C(N)=O)C(=O)[C@@H](N(C)C)[C@@H]3[C@@H](O)[C@@H]21,-8.48% (inactive),–,–
